Bioassay records deposited in PubChem BioAssay by The Scripps Research Institute Molecular Screening Center.
GBA enhancer: increases beta-glucosidase activity in Gaucher fibroblasts; P04062; L444P Gaucher fibroblasts, 4-MU-glucoside fluorescence, 3 days; activation, % at 10 µM; hit rate 0.44% among 30,000; AID 784; in the data active = activation above about 65%;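 also: 0% = vehicle wells and 100% = positive control wells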
Target sequence (P04062 whole entry L483P): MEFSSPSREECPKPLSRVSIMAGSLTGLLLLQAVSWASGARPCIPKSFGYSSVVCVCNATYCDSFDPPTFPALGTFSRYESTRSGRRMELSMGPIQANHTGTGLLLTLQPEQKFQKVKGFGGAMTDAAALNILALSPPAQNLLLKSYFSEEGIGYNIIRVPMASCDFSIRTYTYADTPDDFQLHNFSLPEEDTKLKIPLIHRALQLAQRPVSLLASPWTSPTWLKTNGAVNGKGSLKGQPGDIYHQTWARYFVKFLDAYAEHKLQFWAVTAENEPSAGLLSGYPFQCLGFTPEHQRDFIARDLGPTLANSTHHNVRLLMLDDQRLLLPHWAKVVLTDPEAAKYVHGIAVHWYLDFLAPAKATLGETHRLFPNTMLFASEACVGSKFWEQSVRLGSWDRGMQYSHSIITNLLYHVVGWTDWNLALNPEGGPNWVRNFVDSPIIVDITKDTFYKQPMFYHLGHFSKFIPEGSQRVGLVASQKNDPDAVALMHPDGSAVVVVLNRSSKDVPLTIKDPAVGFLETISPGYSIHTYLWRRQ
An asterisk follows results filed as active. Shown is part of a subset that was picked to be rich in hits.

How did O=C(CCCC(=O)N1CCCc2ccccc21)N1CCCc2ccccc21 do in these assays?
GBA enhancer: -10.6

What do the screens show for `CCCCN(CC)CCCNC(=O)c1cc2cc3ccc(OC)cc3nc2o1`?
GBA enhancer: 123.2*

How did O=C(c1noc2c1CCCCC2)N1CCN(C(c2ccccc2)c2ccccc2)CC1 do in these assays?
GBA enhancer: -22.3

What do the screens show for `CCCCN1C(=O)C2C(C(=O)Nc3cccc(OC)c3)C3C=CC2(O3)C1C(=O)NC1CCCCC1C` (configuration not stated)?
GBA enhancer: -2.7

What do the screens show for `Cc1nc(C)c(-c2csc(NCc3ccco3)n2)s1`?
GBA enhancer: 97.8*

What do the screens show for `COc1ccc(NC(=O)CN(C)S(=O)(=O)c2cccs2)cc1`?
GBA enhancer: -15.2

How did CSCCC(NC(=O)COc1ccccc1)C(=O)N1CCN(c2ccccc2F)CC1 (configuration not stated) do in these assays?
GBA enhancer: -2.6

What do the screens show for `CCOC(=O)c1c(NC(=O)CSc2nnnn2CC)sc(C)c1C`?
GBA enhancer: -14.9

How did Cc1ccc2c(c1)C1OCCC1C1N2C(=O)C2C(C(=O)O)C3C=CC21O3 (configuration not stated) do in these assays?
GBA enhancer: -45.9

How did CN(CC(=O)Nc1ccc(F)c(F)c1)S(=O)(=O)c1cccc2nsnc12 do in these assays?
GBA enhancer: 120.9*

How did CC(C)CC(C(=O)NCc1ccccn1)N1C(=O)c2ccccc2C1=O (configuration not stated) do in these assays?
GBA enhancer: 7.9

How did O=C(CCCn1c(=S)[nH]c2cc3c(cc2c1=O)OCO3)N1CCN(c2ccc(F)cc2)CC1 do in these assays?
GBA enhancer: -21.0

Results for O=C(Nc1cccc(Cl)c1)Nc1nccs1 ?
GBA enhancer: -49.4

Results for Cc1csc(SCCn2c(N3CCN(c4ccccc4)CC3)nc3c2c(=O)[nH]c(=O)n3C)n1 ?
GBA enhancer: 17.6

Results for Cc1ccc(CNn2cnnc2SCC(=O)NC(C)(C)C)cc1 ?
GBA enhancer: -22.1

What do the screens show for `COCCOC(=O)C1=C(C)N=C2SCCC(=O)N2C1c1cc(Br)ccc1OC` (configuration not stated)?
GBA enhancer: -3.1

Results for COc1ccccc1NC(=O)COc1ccc(CO)cc1Cl ?
GBA enhancer: -12.0

What do the screens show for `Cn1cc(/C(Cc2ccccc2)=N\O)c2ccccc21`?
GBA enhancer: 4.0

What do the screens show for `CCOC(=O)SC1=N/C(=C\c2ccc(N(C)C)cc2)C(=O)S1`?
GBA enhancer: 10.2

How did COc1ccc(CN(Cc2cc3cccc(C)c3[nH]c2=O)C(=O)N(C)C)cc1 do in these assays?
GBA enhancer: 72.3*

What do the screens show for `Cc1nc(CC(=O)N2CCN(c3cccc(C)c3C)CC2)cs1`?
GBA enhancer: 7.9

What do the screens show for `Cc1cc(C)nc(-n2nc(C)cc2NC(=O)c2cc(=O)c3ccccc3o2)n1`?
GBA enhancer: 10.7

How did COc1ccccc1C(=O)Nc1c2c(nn1-c1cccc(C)c1C)CS(=O)C2 (configuration not stated) do in these assays?
GBA enhancer: 47.0

What do the screens show for `Cc1ccc(C)c(NC(=O)C2CC=CCC2C(=O)O)c1` (configuration not stated)?
GBA enhancer: 12.8

What do the screens show for `COc1cccc(NC(=O)C2C3C=CC4(O3)C2C(=O)N(C(C)C)C4C(=O)NC2CCCCC2C)c1` (configuration not stated)?
GBA enhancer: 68.2*

Results for COC(=O)c1cc(C(=O)OC)cc(N2C(=O)CN=C2Nc2nc(C)cc(C)n2)c1 ?
GBA enhancer: -18.1

Results for O=C(CN1CCC(O)(c2ccc3c(c2)OCO3)CC1)OC1CCCCC1 ?
GBA enhancer: -25.2

How did COc1cccc(-n2nnc3c(=O)n(Cc4ccccc4Cl)cnc32)c1 do in these assays?
GBA enhancer: 25.5
